In PubChem BioAssay AID1159580 (chemical genetic matrix, 2015):
The whole screen tested about 5,500 compounds, of which about 2,000 (36%) were called active. About 18% were inconclusive and are not listed. No stated cut-off is given here; in the data, active means normalized growth mostly below about 0.91 (no sharp cut-off); inconclusive means no clear call, values can overlap the other calls; inactive means mostly above about 0.92. Some of the results follow.

Assay: chemical genetic growth profiling, strain panel (AID 1159580);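 further: tested at 20 µM; growth read once vehicle control cultures reached saturation at 30 °C; 1 = growth at the plate median or of vehicle wells; lower values mean less growth of the strain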
Conditions: growth OD

Measured: normalized growth

O=C1[C@H](CCC(O)c2ccc(F)cc2)[C@@H](c2ccc(O)cc2)N1c1ccc(F)cc1 (some centres not stated)
inactive: S. cerevisiae deletion strains, locus YJR075W, strain HOC1, active compounds read low 0.986 | S. cerevisiae deletion strains, locus YKL009W, strain mrt4, active compounds read low 0.944 | S. cerevisiae deletion strains, locus YKL068W, active compounds read low 0.989 | S. cerevisiae deletion strains, locus YKL085W, strain MDH1 (second series), active compounds read low 0.983 | S. cerevisiae deletion strains, locus YKL085W, strain MDH1, active compounds read low 0.983 | S. cerevisiae deletion strains, locus YKL160W, strain elf1, active compounds read low 0.974 | S. cerevisiae deletion strains, locus YKL190W, strain CNB1, active compounds read low 0.995 | S. cerevisiae deletion strains, locus YKR001C, strain vps1, active compounds read low 0.968 | S. cerevisiae deletion strains, locus YKR026C, strain gcn3, active compounds read low 0.961 | S. cerevisiae deletion strains, locus YKR091W, strain srl3, active compounds read low 0.977 | S. cerevisiae deletion strains, locus YLL001W, strain dnm1, active compounds read low 0.937 | S. cerevisiae deletion strains, locus YLL026W, active compounds read low 0.977 | S. cerevisiae deletion strains, locus YLL041C, strain sdh2, active compounds read low 0.967 | S. cerevisiae deletion strains, locus YLR027C, strain aat2, active compounds read low 0.98 | S. cerevisiae deletion strains, locus YLR039C, strain RIC1, active compounds read low 0.995 | S. cerevisiae deletion strains, locus YLR058C, strain SHM2, active compounds read low 0.982 | S. cerevisiae deletion strains, locus YLR102C, strain apc9, active compounds read low 0.972 | S. cerevisiae deletion strains, locus YLR113W, strain HOG1, active compounds read low 1 | S. cerevisiae deletion strains, locus YLR221C, strain rsa3, active compounds read low 0.986 | S. cerevisiae deletion strains, locus YLR258W, strain gsy2, active compounds read low 0.972 | S. cerevisiae deletion strains, locus YLR262C, strain YPT6 (second series), active compounds read low 0.988 | S. cerevisiae deletion strains, locus YLR262C, strain YPT6, active compounds read low 0.978 | S. cerevisiae deletion strains, locus YLR268W, strain sec22, active compounds read low 0.96 | S. cerevisiae deletion strains, locus YLR320W, strain mms22, active compounds read low 0.975 | S. cerevisiae deletion strains, locus YLR330W, strain CHS5, active compounds read low 0.988 | S. cerevisiae deletion strains, locus YLR342W, strain FKS1 (second series), active compounds read low 1.01 | S. cerevisiae deletion strains, locus YLR342W, strain FKS1, active compounds read low 0.973 | S. cerevisiae deletion strains, locus YLR357W, strain rsc2, active compounds read low 0.978 | S. cerevisiae deletion strains, locus YLR370C, strain arc18, active compounds read low 0.967 | S. cerevisiae deletion strains, locus YLR371W, strain rom2, active compounds read low 0.971 | S. cerevisiae deletion strains, locus YLR384C, strain iki3, active compounds read low 0.976 | S. cerevisiae deletion strains, locus YLR418C, strain cdc73, active compounds read low 0.948 | S. cerevisiae deletion strains, locus YML016C, strain PPZ1, active compounds read low 0.989 | S. cerevisiae deletion strains, locus YML032C, strain rad52, active compounds read low 0.979 | S. cerevisiae deletion strains, locus YML120C, strain ndi1, active compounds read low 0.968 | S. cerevisiae deletion strains, locus YML124C, strain tub3, active compounds read low 0.977 | S. cerevisiae deletion strains, locus YMR058W, strain fet3, active compounds read low 0.977 | S. cerevisiae deletion strains, locus YMR078C, strain ctf18, active compounds read low 0.968 | S. cerevisiae deletion strains, locus YMR125W, strain sto1, active compounds read low 0.971 | S. cerevisiae deletion strains, locus YMR129W, active compounds read low 0.962 | S. cerevisiae deletion strains, locus YMR205C, strain PFK2, active compounds read low 0.944 | S. cerevisiae deletion strains, locus YMR223W, strain ubp8, active compounds read low 0.987 | S. cerevisiae deletion strains, locus YMR231W, strain pep5, active compounds read low 0.994 | S. cerevisiae deletion strains, locus YMR263W, strain SAP30, active compounds read low 0.997 | S. cerevisiae deletion strains, locus YMR307W, strain GAS1, active compounds read low 0.976 | S. cerevisiae deletion strains, locus YNL067W, strain RPL9B, active compounds read low 1 | S. cerevisiae deletion strains, locus YNL071W, strain lat1, active compounds read low 0.984 | S. cerevisiae deletion strains, locus YNL128W, strain TEP1, active compounds read low 0.994 | S. cerevisiae deletion strains, locus YNL153C, strain GIM3, active compounds read low 0.995 | S. cerevisiae deletion strains, locus YNL183C, strain NPR1, active compounds read low 0.961 | S. cerevisiae deletion strains, locus YNL209W, strain ssb2, active compounds read low 0.99 | S. cerevisiae deletion strains, locus YNL233W, strain BNI4, active compounds read low 0.984 | S. cerevisiae deletion strains, locus YNL248C, strain rpa49, active compounds read low 0.965 | S. cerevisiae deletion strains, locus YNL250W, strain rad50, active compounds read low 0.974 | S. cerevisiae deletion strains, locus YNL271C, strain bni1, active compounds read low 0.968 | S. cerevisiae deletion strains, locus YNL298W, strain CLA4, active compounds read low 0.961 | S. cerevisiae deletion strains, locus YNL307C, strain MCK1, active compounds read low 0.961 | S. cerevisiae deletion strains, locus YNL322C, strain KRE1 (second series), active compounds read low 0.971 | S. cerevisiae deletion strains, locus YNL322C, strain KRE1, active compounds read low 0.994 | S. cerevisiae deletion strains, locus YNR049C, strain mso1, active compounds read low 0.962 | S. cerevisiae deletion strains, locus YNR052C, strain pop2, active compounds read low 0.973 | S. cerevisiae deletion strains, locus YOL006C, strain TOP1, active compounds read low 0.908 | S. cerevisiae deletion strains, locus YOL012C, strain htz1 1.05 | S. cerevisiae deletion strains, locus YOL147C, strain pex11, active compounds read low 0.975 | S. cerevisiae deletion strains, locus YOR001W, strain rrp6, active compounds read low 0.967 | S. cerevisiae deletion strains, locus YOR061W, strain CKA2, active compounds read low 0.984 | S. cerevisiae deletion strains, locus YOR069W, strain VPS5, active compounds read low 0.987 | S. cerevisiae deletion strains, locus YOR070C, strain gyp1, active compounds read low 0.982 | S. cerevisiae deletion strains, locus YOR080W, strain dia2, active compounds read low 0.956 | S. cerevisiae deletion strains, locus YOR083W, strain WHI5, active compounds read low 0.967 | S. cerevisiae deletion strains, locus YOR106W, strain vam3, active compounds read low 0.918 | S. cerevisiae deletion strains, locus YOR136W, strain idh2, active compounds read low 0.979 | S. cerevisiae deletion strains, locus YOR144C, strain elg1, active compounds read low 0.968 | S. cerevisiae deletion strains, locus YOR184W, strain ser1, active compounds read low 0.972 | S. cerevisiae deletion strains, locus YOR231W, strain MKK1, active compounds read low 0.961 | S. cerevisiae deletion strains, locus YOR265W, strain rbl2, active compounds read low 0.976 | S. cerevisiae deletion strains, locus YOR270C, strain vph1, active compounds read low 0.801 | S. cerevisiae deletion strains, locus YOR290C, strain snf2, active compounds read low 0.987 | S. cerevisiae deletion strains, locus YOR316C, strain cot1, active compounds read low 0.966 | S. cerevisiae deletion strains, locus YPL051W, strain arl3, active compounds read low 0.991 | S. cerevisiae deletion strains, locus YPL055C, strain LGE1, active compounds read low 0.998 | S. cerevisiae deletion strains, locus YPL078C, strain atp4, active compounds read low 0.908 | S. cerevisiae deletion strains, locus YPL106C, strain sse1, active compounds read low 1 | S. cerevisiae deletion strains, locus YPL240C, strain hsp82, active compounds read low 0.994 | S. cerevisiae deletion strains, locus YPL241C, strain CIN2, active compounds read low 0.996 | S. cerevisiae deletion strains, locus YPL256C, strain CLN2, active compounds read low 0.97 | S. cerevisiae deletion strains, locus YPR119W, strain clb2, active compounds read low 0.984 | S. cerevisiae deletion strains, locus YPR141C, strain kar3, active compounds read low 0.956 | S. cerevisiae deletion strains, locus YPR163C, strain tif3, active compounds read low 0.962 | S. cerevisiae deletion strains, locus YPR167C, strain met16, active compounds read low 0.966 | S. cerevisiae deletion strains, strain wtn01, active compounds read low 0.971 | S. cerevisiae strains, strain wild type, active compounds read low 1.01
